Test results as given in PubChem BioAssay.
Active and inactive are the calls of the source.

Tests used:
[1] = small molecules captured by biotinylated probe aFSTL3 – biochemical, small-molecule microarray, fluorescence 635/667, stem cell growth factor project, primary screen (AID 1064); settings: higher = more signal;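 note: measures binding of the biotinylated anti-FSTL3 antibody to printed compounds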
[2] = binders from COS7 lysate, DM2A8 probe, primary screen, torsin A project, cell lysate, small-molecule microarray, fluorescence 635/667 (AID 1065); settings: higher = more signal, COS7 lysate expressing mutant human TOR1A
[3] = small molecules captured by biotinylated probe aFGF2 – biochemical, small-molecule microarray, fluorescence 635/667, stem cell growth factor project, primary screen (AID 1067); settings: higher = more signal;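 note: measures binding of biotinylated aFGF2 protein to printed compounds on slides; z-score merges feature fluorescence and signal-to-noise across triplicate slides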
[4] = small molecules captured by biotinylated probe aFGF10 – biochemical, small-molecule microarray, fluorescence 635/667, stem cell growth factor project, primary screen (AID 1071); settings: higher = more signal;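 note: score merges 667 nm spot intensity and signal to noise from triplicate slides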
[5] = target: Neurogenic locus notch homolog protein 2 (Homo sapiens) (UniProt Q04721); assay: small molecules binding Notch2 protein – biochemical, small-molecule microarray, 635 nm fluorescence, stem cell growth factors, primary screen (AID 1073); settings: higher = more signal
[6] = target: Pro-neuregulin-1, membrane-bound isoform (Homo sapiens) (UniProt Q02297); assay: small molecules binding neuregulin-1 protein – biochemical, small-molecule microarray, fluorescence 635/667, psychiatric disease protein project, primary screen (AID 1075); settings: NRG1 binding, 635 nm fluorescence, higher = more signal;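 note: score combines 667 nm spot fluorescence with signal to noise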
[7] = test system: Neuregulin-1 EGF-like domain; assay: small molecules binding NRG1 EGF domain – biochemical, small-molecule microarray, 635 nm fluorescence, primary screen (AID 1081); settings: higher = more signal;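 note: binding of the protein to compounds printed on small-molecule microarray slides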
[8] = FRG1 expression reporter modulators in myotubes – cell-based, C2C12 myotubes, firefly/Renilla luciferase, luminescence, FRG1 inhibition for FSHD, primary screen (AID 1084); settings: FRG1 promoter luciferase, higher = more signal, called active from +8 up or from −8 down
[9] = small molecules captured by biotinylated probe aFST – biochemical, small-molecule microarray, fluorescence 635/667, stem cell growth factor project, primary screen (AID 1086); settings: higher = more signal;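 note: score merges 667 nm fluorescence with signal-to-noise of each printed compound spot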
[10] = binders of probe aHhip on microarray, primary screen, stem cell growth factor project, biochemical, small-molecule microarray, fluorescence 635/667 (AID 1087); settings: higher = more signal;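 note: score merges spot fluorescence at 667nm with spot signal to noise ratio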

Chain of Pro-neuregulin-1, membrane-bound isoform (Homo sapiens) (Q02297 whole entry, looked up, the tested form may be a part, canonical isoform): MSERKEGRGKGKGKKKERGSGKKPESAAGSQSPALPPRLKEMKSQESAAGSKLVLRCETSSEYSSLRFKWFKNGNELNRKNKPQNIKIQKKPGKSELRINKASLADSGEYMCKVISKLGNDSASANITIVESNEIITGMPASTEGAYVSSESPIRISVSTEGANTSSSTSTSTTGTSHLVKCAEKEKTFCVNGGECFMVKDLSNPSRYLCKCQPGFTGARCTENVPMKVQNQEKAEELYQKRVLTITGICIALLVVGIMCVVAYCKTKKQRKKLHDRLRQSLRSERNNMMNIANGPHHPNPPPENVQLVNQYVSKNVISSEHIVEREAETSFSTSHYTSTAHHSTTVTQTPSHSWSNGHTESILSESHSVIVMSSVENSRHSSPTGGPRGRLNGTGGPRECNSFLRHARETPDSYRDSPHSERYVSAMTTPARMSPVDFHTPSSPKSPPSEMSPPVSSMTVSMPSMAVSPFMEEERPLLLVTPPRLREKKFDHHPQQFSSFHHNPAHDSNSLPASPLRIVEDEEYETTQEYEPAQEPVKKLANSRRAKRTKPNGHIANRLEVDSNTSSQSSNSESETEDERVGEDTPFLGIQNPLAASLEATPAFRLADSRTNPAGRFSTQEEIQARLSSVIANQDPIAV
Chain of Neurogenic locus notch homolog protein 2 (Homo sapiens) (Q04721 whole entry, looked up, canonical isoform): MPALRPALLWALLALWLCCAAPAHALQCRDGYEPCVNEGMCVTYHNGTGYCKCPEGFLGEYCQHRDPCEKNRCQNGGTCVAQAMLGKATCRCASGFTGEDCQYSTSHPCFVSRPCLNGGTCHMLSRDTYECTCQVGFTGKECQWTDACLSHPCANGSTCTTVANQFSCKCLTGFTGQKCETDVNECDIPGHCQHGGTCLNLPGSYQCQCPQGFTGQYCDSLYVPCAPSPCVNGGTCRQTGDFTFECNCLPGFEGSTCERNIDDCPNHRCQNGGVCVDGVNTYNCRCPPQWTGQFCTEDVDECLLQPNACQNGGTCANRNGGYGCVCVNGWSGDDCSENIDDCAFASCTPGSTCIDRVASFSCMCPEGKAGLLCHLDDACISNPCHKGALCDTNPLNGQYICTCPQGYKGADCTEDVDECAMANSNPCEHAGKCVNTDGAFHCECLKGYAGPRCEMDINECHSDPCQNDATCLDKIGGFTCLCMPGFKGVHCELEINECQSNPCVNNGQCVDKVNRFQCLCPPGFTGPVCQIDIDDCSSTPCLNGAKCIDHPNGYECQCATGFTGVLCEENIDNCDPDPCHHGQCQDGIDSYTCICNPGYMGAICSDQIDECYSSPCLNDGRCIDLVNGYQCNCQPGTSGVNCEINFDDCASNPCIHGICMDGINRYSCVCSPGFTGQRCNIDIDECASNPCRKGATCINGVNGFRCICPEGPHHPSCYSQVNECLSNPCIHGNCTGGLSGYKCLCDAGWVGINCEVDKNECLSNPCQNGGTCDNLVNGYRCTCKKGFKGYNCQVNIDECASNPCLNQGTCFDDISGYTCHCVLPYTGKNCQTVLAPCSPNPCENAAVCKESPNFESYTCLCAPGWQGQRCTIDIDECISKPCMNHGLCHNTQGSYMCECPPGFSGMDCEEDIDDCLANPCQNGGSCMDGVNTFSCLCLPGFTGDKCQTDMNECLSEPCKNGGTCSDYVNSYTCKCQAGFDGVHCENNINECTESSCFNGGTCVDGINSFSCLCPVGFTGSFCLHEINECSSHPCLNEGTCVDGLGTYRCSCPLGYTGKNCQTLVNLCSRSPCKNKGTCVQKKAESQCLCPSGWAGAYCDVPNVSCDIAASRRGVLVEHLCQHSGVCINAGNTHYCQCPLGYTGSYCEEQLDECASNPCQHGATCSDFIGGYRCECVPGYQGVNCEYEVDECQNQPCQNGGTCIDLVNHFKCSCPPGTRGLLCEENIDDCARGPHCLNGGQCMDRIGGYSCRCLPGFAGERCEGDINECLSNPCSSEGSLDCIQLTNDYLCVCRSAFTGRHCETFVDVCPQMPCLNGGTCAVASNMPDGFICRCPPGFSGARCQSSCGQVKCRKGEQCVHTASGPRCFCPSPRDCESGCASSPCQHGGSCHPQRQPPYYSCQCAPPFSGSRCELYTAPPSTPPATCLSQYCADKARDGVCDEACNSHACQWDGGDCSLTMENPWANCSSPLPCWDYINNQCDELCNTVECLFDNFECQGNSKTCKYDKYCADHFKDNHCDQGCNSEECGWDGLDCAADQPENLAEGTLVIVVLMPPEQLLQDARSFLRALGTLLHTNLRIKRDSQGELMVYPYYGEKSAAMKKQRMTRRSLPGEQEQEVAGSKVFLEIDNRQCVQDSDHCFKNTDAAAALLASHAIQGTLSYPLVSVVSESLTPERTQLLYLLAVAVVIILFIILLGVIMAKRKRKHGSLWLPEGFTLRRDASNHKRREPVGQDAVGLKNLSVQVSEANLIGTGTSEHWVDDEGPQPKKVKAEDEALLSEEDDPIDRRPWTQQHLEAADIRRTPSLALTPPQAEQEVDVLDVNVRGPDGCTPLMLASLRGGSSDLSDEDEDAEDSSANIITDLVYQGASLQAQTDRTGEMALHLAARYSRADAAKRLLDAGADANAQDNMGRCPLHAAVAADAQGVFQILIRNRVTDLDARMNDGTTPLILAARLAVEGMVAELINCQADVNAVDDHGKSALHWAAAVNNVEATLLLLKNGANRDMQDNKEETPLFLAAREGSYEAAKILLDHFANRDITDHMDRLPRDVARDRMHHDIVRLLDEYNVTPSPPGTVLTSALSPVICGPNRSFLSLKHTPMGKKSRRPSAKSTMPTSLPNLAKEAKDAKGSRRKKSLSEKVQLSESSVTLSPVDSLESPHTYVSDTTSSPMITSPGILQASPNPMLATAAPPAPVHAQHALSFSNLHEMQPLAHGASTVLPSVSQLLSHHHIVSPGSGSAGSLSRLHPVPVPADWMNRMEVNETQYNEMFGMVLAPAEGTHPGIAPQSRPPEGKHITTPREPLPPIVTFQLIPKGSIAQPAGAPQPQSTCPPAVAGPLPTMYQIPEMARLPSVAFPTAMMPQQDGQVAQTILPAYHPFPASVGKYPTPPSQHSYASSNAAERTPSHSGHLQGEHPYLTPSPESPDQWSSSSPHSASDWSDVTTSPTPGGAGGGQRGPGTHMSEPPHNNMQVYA

Compound	composite z-score [1]	composite z-score [2]	composite z-score [3]	composite z-score [4]	composite z-score [5]	composite z-score [6]	composite z-score [7]	z-score [8]	composite z-score [9]	composite z-score [10]
O=C/C=C/c1ccc(-c2ccccc2)cc1	0.4	-0.0761	-0.0785	0.182	-0.327	-0.727	-0.836	2.7 (inactive)	-0.0543	0.21
C=C(CCCC)C(=O)CC[C@H](OC(=O)c1ccccc1-c1ccccc1C(=O)O)c1cccc(OCCO)c1	0.0622	0.375	-0.133	-0.416	-1.37	1.29	0.652	-0.0278 (inactive)	-0.284	-0.0994
[N-]=[N+]=Nc1ccccc1C[C@@]1(C(=O)NCC(O)CO)N=C(c2ccc(OCCCO)cc2)O[C@@H]1c1ccccc1N=[N+]=[N-] (stereo not given in full)	-0.175	0.045	0.285	0.311	0.194	1.62	0.848	-0.858 (inactive)	0.941	-0.134
CC(C)(C)OC(=O)CC[C@@]1(C(N)=O)N=C(c2ccc(OCCCO)cc2)O[C@@H]1c1ccccc1CN=[N+]=[N-]	0.389	0.87	0.153	0.712	1.57	1.28	1.44	4.09 (inactive)	1.47	0.452
O=C1NC(=O)C2C1C=CC(C(O)C1CCCCC1)N2Nc1ccccn1 (stereo not given)	-0.236	0.0046	-0.0524	0.235	0.629	1.37	1.32	1.64 (inactive)	0.265	-0.374
COCCOC(=O)N1C(=O)[C@@]2(c3cc(C#CCC(C(=O)OC)C(=O)OC)ccc31)[C@H](C(N)=O)[C@H]1C(=O)O[C@H](c3ccccc3)[C@H](c3ccccc3)N1[C@@H]2c1ccccc1OCCO	-0.453	-0.413	-0.152	0.47	0.937	0.555	1.19	-1.3 (inactive)	0.6	-0.0618
COC(=O)Cn1c(C(=O)N(C)C)cc2c1C[C@H]1CN(C(=O)c3ccccc3)[C@@](Cc3ccccc3)(C(=O)OC)[C@@H]21	-0.215	-0.365	-0.0493	0.0707	1.47	1.5	0.641	1.5 (inactive)	0.0747	0.12
CCOC(=O)C=C1C[C@@H](c2cccc([N+](=O)[O-])c2)O[C@@H](c2cccc([N+](=O)[O-])c2)O1	0.654	0.178	0.429	0.432	1.59	0.962	0.896	-2.17 (inactive)	1.72	-0.226
N#Cc1ccc(NN2C(C(O)c3ccc(B(O)O)cc3)C=CC3CN(c4ccccc4)C(=O)C32)cc1 (stereo not given)	0.057	0.239	-0.0893	0.0196	0.074	0.501	1.07	3.26 (inactive)	-0.0118	-0.439
[N-]=[N+]=NCc1ccccc1C[C@@]1(C(N)=O)N=C(c2ccc(OCCCO)cc2)O[C@@H]1c1ccccc1N=[N+]=[N-]	-0.459	-0.0227	0.0131	1.15	1.43	1.38	1.07	-0.739 (inactive)	0.926	0.0722
C=CCC(OC(C)=O)[C@@H]1[C@@H](N(Cc2ccc(-c3ccccc3)cc2)C(=O)Cc2ccc(OC)cc2)c2cc(OCCCO)ccc2N1C(=O)c1ccc2ccccc2c1 (stereo not given in full)	-0.286	1.09	-0.0486	0.269	-0.238	-0.157	-0.659	-0.808 (inactive)	0.544	-0.283
O=C1OCCC/C=C\[C@H]2OC34C=CCN(Cc5ccccc5)C(=O)[C@H]3N(CCO)C(=O)[C@@H]4C12 (stereo not given in full)	0.166	1.08	-0.226	0.866	0.479	1.79	1.53	0.0936 (inactive)	-0.342	-0.0994
C=C(CCCC)/C(=C/C[C@@H](OC(C)=O)c1cccc(OCCO)c1)c1cc(C(=O)OC)ccc1OC	0.289	-0.0739	-0.14	0.222	0.0199	0.361	0.31	0.942 (inactive)	-0.0258	-0.0618
CC1CC/C=C\[C@H]2OC34C=CCN(CCN5CCOCC5)C(=O)[C@H]3N(C(CO)C(C)C)C(=O)[C@@H]4C2C(=O)O1 (stereo not given in full)	-0.0695	0.949	-0.133	-0.528	-0.916	1.77	0.907	-0.363 (inactive)	-0.249	-0.069
CCCNC(=O)[C@@]1(Sc2ccc(C)cc2)CC(=O)N(Cc2cc(C(F)(F)F)cc(C(F)(F)F)c2)[C@@H]1c1ccc(CO)cc1	0.708	-0.332	-0.0363	0.0551	-0.608	-0.78	0.791	0.621 (inactive)	-0.486	-0.236
COCCOC(=O)N1C(=O)[C@@]2(c3cc(C#CCCO)ccc31)[C@H](c1ccc(O)cc1)N1[C@H](c3ccccc3)[C@H](c3ccccc3)OC(=O)[C@H]1[C@@H]2C(=O)NC[C@H](O)c1ccccc1	-0.0825	0.332	-0.0271	0.589	0.163	1.25	1.29	-1.69 (inactive)	0.0962	-0.0645

Compound	composite z-score [1]	composite z-score [2]	composite z-score [3]	composite z-score [4]	composite z-score [5]	composite z-score [6]	composite z-score [7]	z-score [8]	composite z-score [9]	composite z-score [10]
C=CCOC(=O)[C@@H]1[C@H]2C(=O)O[C@H](c3ccccc3)[C@H](c3ccccc3)N2[C@H](c2ccc(OCCOC(=O)[C@@H]3C[C@@H]4C(=O)N[C@@H](CC(C)C)C(=O)N4[C@@H]3c3ccc(O)cc3)cc2)[C@@]12C(=O)Nc1ccc(I)cc12	-0.479	0.17	-0.0489	0.325	0.853	0.616	1.29	-0.277 (inactive)	0.4	0.383
C=C[C@H](C)[C@@H](OC(=O)Nc1ccc(SC)cc1)c1ccc(OCCO)cc1	0.169	0.378	-0.0408	0.0044	-0.421	0.99	1.26	5.34 (inactive)	0.0372	-0.264
COc1ccc([Si](C)(C)[C@H]2[C@H](CC(=O)N(CCO)Cc3ccccc3)O[C@@]3(C(=O)N(Cc4cccc(N5CCCCC5=O)c4)c4ccccc43)[C@@H]2C)cc1	-0.4	1.12	-0.0557	0.141	0.262	0.535	0.907	-2.71 (inactive)	0.0417	-0.166
C#CCN(C(=O)OC(C)(C)C)[C@H](CO)c1ccccc1	-0.402	0.289	-0.113	0.0182	-0.148	-0.329	0.77	-0.0216 (inactive)	0.115	-0.111
Cc1cccc([C@H]2C[C@H]3C(Br)=C[C@@]2(CO)C(=O)[C@]32CO2)c1	-0.053	-0.65	-0.125	0.0924	-0.368	0.131	0.708	1.46 (inactive)	0.275	-0.0994
COCCOC(=O)N1C(=O)[C@@]2(c3cc(C#CCNC(N)=O)ccc31)[C@H](C(N)=O)[C@H]1C(=O)O[C@H](c3ccccc3)[C@H](c3ccccc3)N1[C@@H]2c1ccc(O)cc1	-0.0585	0.0947	-0.0899	0.29	-0.148	0.0637	0.235	-0.329 (inactive)	0.0377	-0.287
C=CCOC(=O)[C@H]1[C@@H]2C(=O)O[C@@H](c3ccccc3)[C@@H](c3ccccc3)N2[C@@H](c2ccc(OCCOC(=O)[C@H]3C[C@H]4C(=O)NCC(=O)N4[C@H]3c3cccc(OCCO)c3)cc2)[C@]12C(=O)Nc1ccc(I)cc12	-0.365	0.469	-0.045	0.589	0.81	0.388	1.3	-0.18 (inactive)	0.557	0.28
CCCN1C(=O)[C@@]2(c3ccc([N+](=O)[O-])cc3)CC(=O)N(C3CCCCC3)[C@@H]2c2ccc(CO)cc21	-0.439	-0.768	-0.0131	-0.201	-0.553	-0.154	1.23	0.693 (inactive)	-0.479	0.137
CCCC1(C(=O)OC)C=C2C(=C(C(C)C)C(=O)C2C)CN1 (stereo not given)	0.578	-0.241	-0.133	-0.397	-0.052	0.688	-0.15	1.89 (inactive)	-0.0967	-0.0645
CCCCCN1CC=CC23O[C@@H]4/C=C\CCCOC(=O)C4[C@H]2C(=O)N(CCO)[C@@H]3C1=O (stereo not given in full)	0.0382	0.351	-0.133	-0.148	-0.326	0.913	1.5	-0.345 (inactive)	-0.345	-0.223
CO[C@H]1O[C@H](CO)[C@@H](OC(=O)Nc2ccccc2)[C@@H]2OC(=O)[C@@H](Cc3ccccc3)C/C=C/C[C@H](Cc3ccccc3)C(=O)O[C@@H]12	-0.263	1.24	-0.0737	0.393	-0.0327	0.379	0.324	-0.461 (inactive)	0.241	0.176
C=CCNC(=O)[C@H]1[C@@H]2C(=O)O[C@@H](c3ccccc3)[C@@H](c3ccccc3)N2[C@@H](c2ccc(O)cc2)[C@]12C(=O)N(C(=O)OCCOC)c1ccc(C#Cc3ccc(OC)cc3)cc12	0.165	0.383	0.0106	0.978	0.759	0.788	0.995	0.75 (inactive)	0.307	-0.0672
C=CC[C@]1(C(N)=O)N=C(c2ccc(OCCCO)cc2)O[C@H]1c1ccccc1N=[N+]=[N-]	0.951	-0.385	0.087	0.672	0.737	1.8	1.06	2.63 (inactive)	1.69	-0.306
CC[C@@H](O[Si](C#C[Si](C(C)C)(C(C)C)C(C)C)(C(C)C)C(C)C)c1cn([C@H](CO)Cc2ccccc2)nn1	-0.48	0.111	-0.187	0.686	0.929	0.0252	0.846	0.355 (inactive)	0.547	-0.0994
COC(=O)[C@@]1(Cc2ccc(F)cc2)[C@H]2c3cc(C(=O)N(C)C)n(Cc4cccc5ccccc45)c3C[C@H]2CN1C(=O)c1ccccc1	1.84	1.71	0.398	1.16	0.77	1.13	1.33	0.255 (inactive)	0.697	0.727
